Glyco luc inh – increase of ERlucT glycosylation luciferase signal, primary screen, N-linked glycosylation inhibitor project, D54 ERlucT cells, luminescence, set 2. AID 588692, 2011. 360,000 compounds, 0.23% hits. D54 ERlucT glycosylation luciferase reporter, 24 h; percent of 100 nM tunicamycin response. reporter increase, % at 12.5 µM;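 active means mean luciferase reporter signal, scaled so untreated is 0 and the glycosylation-blocking control 100, at or above a set limit in every replicate; inconclusive means mean reaches the limit but not every replicate does; inactive means mean below the limit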;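 further: luciferase carries N-glycosylation sites so blocking glycosylation raises the light; 0% = median of neutral control wells and 100% = median of 100 nM tunicamycin wells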
aDG glyco up – activators of alpha-DG glycosylation, primary screen, uHTS, Pro5-aDG cells, AlphaScreen; alpha-DG glycosylation AlphaScreen (IIH6); 0% Pro5, 100% B10-LARGE cell signal; activation, % at 10 µM; 360,000 compounds, 0.22% hits; AID 624168, 2012;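 active means activation of at least 8% versus controls, or a plate z-score of at least 8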;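 further: Pro5 are CHO cells carrying HIG-tagged alpha-DG that lacks glycosylation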
Vif imaging – HIV Vif self-association inhibitors, primary screen, imaging, HEK293T, single point. HEK293T cells, Vif self-association by quenched fluorescence, 24 h. inhibition, % at 7.49 µM. 340,000 compounds, 0.35% hits. AID 602346, 2012; in the data active means inhibition above about 50%, passing the limit was not always enough; inconclusive means no clear call, values can overlap the other calls; inactive means below about 31%
Cardio protect – cardioprotection against H2O2-induced cell death, primary screen, uHTS, H9c2 cells, ATPLite luminescence. H9c2 cardiomyocytes, H2O2 injury protection, 2 h. 360,000 compounds, 0.63% hits. protection from H2O2 cell death, % at 20 µM;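 active means compounds giving at least 50% protection of heart cells from peroxide-induced death in the single-dose screen, raw or plate-pattern-corrected value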;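 further: 0% = DMSO wells with peroxide and 100% = DMSO wells without peroxide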
ARNT-TACC3 inh – disruptors of ARNT/TACC3 protein interaction, primary screen, biochemical, AlphaScreen, single concentration; 390,000 compounds, 0.66% hits; Transforming acidic coiled-coil-containing protein 3 (Homo sapiens), Q9Y6A5; AlphaScreen His-ARNT PAS-B/GST-TACC3 binding, luminescence; TACC3 fragment carries E629A point mutation; inhibition, % at 9.99 µM;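 active means mean inhibition of replicates at least 50% and at least half of replicates each reaching 50%; inconclusive means half or more replicates reach 50% but mean below 50%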;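 further: 0% = complete ARNT plus TACC3 wells and 100% = ARNT alone without TACC3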
* hit, by the source's call; ? = inconclusive; . = no result given. Sampled rows, rich in hits. Any-hit rate of the full collection: about 1.7%.

SMILES	Glyco luc inh	aDG glyco up	Vif imaging	Cardio protect	ARNT-TACC3 inh
COC(=O)COc1ccc(S(=O)(=O)Nc2ccc(C(N)=O)cc2)cc1C	5	0	9	9	-5
Cc1cc[n+](C(C)C(=O)c2ccc(Cl)cc2)cc1 (configuration not stated)	-2	0	6	-2	56*
COc1cc(NC(=O)COc2ccccc2[N+](=O)[O-])ccc1NC(=O)c1cccs1	-5	0	53*	-11	2
CN(C)CCCNC(=O)C[C@@H]1CC[C@@H]2[C@@H](COc3ccc(NS(C)(=O)=O)cc3C(=O)N2C)O1	.	.	.	.	-3
Cc1ccc2c(COC(=O)c3ccccc3OC(F)F)cc(=O)oc2c1	-2	0	52*	-6	-8
C/C(=N\NC(=O)CSCc1ccc([N+](=O)[O-])cc1)c1ccccc1O	0	0	-1	63*	-1
O=C(c1cn(Cc2ccccc2)nc1-c1ccccc1)N1CCN(c2ccccn2)CC1	51*	0	0	-1	.
CNc1ccc(Br)cc(C(=O)/C=C/c2cccc(OC)c2OC)c1=O	20	0	75*	18	14
O=C(NCC[C@@H]1CC[C@H](NC(=O)Nc2cc(F)ccc2F)[C@H](CO)O1)Nc1ccc(F)cc1	.	.	.	.	-7
COc1ccc(CCNC(=O)CN2C(=O)NC(c3ccccc3)(c3ccccc3)C2=O)cc1	1	0	7	0	-2
CCOc1ccc(S(=O)(=O)N(C(=O)c2ccco2)c2cc3sc(=O)oc3c3ccccc23)cc1	17	11*	-11	-9	8
O=c1cc2c(=O)oc3cc(O)c(O)oc3c2c(O)c1O	0	0	6	-3	13*
COc1ccc(NC(=O)Nc2ccc3c(c2)C(=O)N([C@H](C)CO)C[C@H](C)[C@@H](CN(C)C(=O)Nc2c(C)noc2C)OCCCC[C@H](C)O3)cc1	.	.	.	.	21
Cc1cc(CNC(=O)COc2ccc(F)cc2F)c2ccccc2n1	-2	0	-11	-12	-3
O=C(N[C@H]1CC[C@H](CCNC(=O)C2CCCC2)O[C@H]1CO)c1ccncc1	.	.	.	.	-7
CCN1CCN(c2nc(-c3ccccn3)nc3ccccc23)CC1	-3	0	13	0	46*
O=C(CCc1nc2ccccc2c(=O)[nH]1)NNC(=O)c1cccc(Cl)c1	0	0	1	70*	-3
C[C@@H]1CCCCO[C@@H](CN(C)C(=O)Nc2cccc3ccccc23)[C@H](C)CN([C@@H](C)CO)C(=O)c2cc(NC(=O)Nc3ccc(F)cc3)ccc2O1	.	.	.	.	23
Cc1ccc(S(=O)(=O)C(NC(=O)c2ccccc2)=C(Cl)Cl)cc1	75*	0	?	-16	-3
O=C(C[C@H]1C[C@H]2c3cc(NC(=O)C4CCOCC4)ccc3O[C@H]2[C@H](CO)O1)NCc1ccc2c(c1)OCO2	.	.	.	.	-5
COc1cc(/C=N\NC(=O)c2cccnc2)ccc1OC(=O)c1ccccc1Cl	-1	0	-1	55*	1
CNC1=C(N(C(C)=O)c2ccc(Br)cc2)C(=O)c2ccccc2C1=O	-23	8.7*	1	-13	46*
Cc1noc(C)c1NC(=O)N(C)C[C@@H]1OCCCC[C@@H](C)Oc2ccc(NS(=O)(=O)c3ccccc3)cc2C(=O)N([C@H](C)CO)C[C@@H]1C	.	.	.	.	-4
C[C@@H]1CN([C@H](C)CO)S(=O)(=O)c2ccc(C#CCN(C)C)cc2O[C@H]1CN(C)C(=O)C1CCC1	.	.	.	.	-8
COc1ccc(NCc2n[nH]c(=O)c3ccccc23)cc1	1	0	28	76*	4
SMILES	Glyco luc inh	aDG glyco up	Vif imaging	Cardio protect	ARNT-TACC3 inh
Cc1ccc(NC(=O)c2nc[nH]c2C(=O)NCCCCNC(=O)c2[nH]cnc2C(=O)Nc2ccc(C)cc2)cc1	-6	0	-2	33	0
O=C(Cc1ccccc1)N[C@H]1CC[C@H](CC(=O)N2CCOCC2)O[C@H]1CO	.	.	.	.	5
O=C(N/N=C/c1ccccn1)C(=O)N1CCCCCC1	2	0	26	1	53*
CC(=O)N(c1ccc2oc(=O)sc2c1)S(=O)(=O)c1ccccc1	3	0	-7	31	9
CCOC(=O)c1c(C)[nH]c(C(=O)N/N=C/c2cc([N+](=O)[O-])ccc2O)c1C	-4	0	9	44	72*
C[C@@]12C(=O)Nc3ccc(Br)cc3C(=O)N1[C@H]1c3ccccc3OC[C@@H]1[C@@H]2c1ccccc1	27*	0	-4	-6	-2
CC(C)(C)NC(=O)c1cccc(NC(=O)c2ccc(NC(=O)c3ccco3)cc2)c1	0	0	6	74*	-2
Cc1ccc(S(=O)(=O)/C(C#N)=C/c2c(N3CC(C)OC(C)C3)nc3ccccn3c2=O)cc1 (configuration not stated)	2	0	67*	2	.
O=C(CCc1nc2ccccc2c(=O)[nH]1)NNC(=O)c1ccc(Cl)cc1	1	0	-7	61*	-3
C[C@H]1CCCCO[C@H](CN(C)C(=O)Cc2ccccc2)[C@@H](C)CN([C@@H](C)CO)C(=O)c2cc(NS(=O)(=O)c3cn(C)cn3)ccc2O1	.	.	.	.	1
CCCOc1ccc(Cc2nn3c(=O)/c(=C/c4ccco4)sc3nc2=O)cc1	1	0	-5	2	32*
C/C(=N\NC(=O)CSCc1ccc([N+](=O)[O-])cc1)c1ccccc1	-1	0	-5	-6	-5
Cc1cccc2cc(CN(CC3CCCO3)C(=O)NC3CCCCC3)c(=O)[nH]c12 (configuration not stated)	-1	0	68*	4	-15
O=C(C[C@H]1C=C[C@H](NC(=O)CC2CC2)[C@@H](CO)O1)NCc1ccc(Cl)cc1	.	.	.	.	-9
Oc1ccc(/C=N/Nc2cc(N3CCOCC3)nc(N3CCOCC3)n2)cc1O	-2	0	-3	53*	20
COCC(=O)Nc1ccc2c(c1)C(=O)N(C)C[C@H](OC)[C@@H](C)CN(C)[C@@H](C)CO2	.	.	.	.	-3
COc1cc(-c2nnc(-c3ccccc3)o2)cc(OC)c1OC	4	0	.	36	-2
CCNCc1ccccc1OCc1ccccc1	1	0	3	0	-4
CCCCCN=C(N)N/N=C/c1c[nH]c2ccc(OC)cc12	-20	0	81*	-43	23
Cc1cc(C)c(S(=O)(=O)Nc2ccc3c4c(cccc24)CC3)c(C)c1	6	0	57*	-22	-17
CC1=C(O)C(=O)C(C2=C(O)C(=O)C(C)=C(O)C2=O)=C(O)C1=O	2	0	-12	3	66*
NC(=O)c1nsc(C(=O)N(c2cccc(F)c2)C(C(=O)NC2CCCC2)c2ccc(O)cc2)c1N (configuration not stated)	-5	0	91*	20	2
